# Laboratory results as given in PubChem BioAssay AID743279 (National Center for Advancing Translational Sciences (NCATS), 2014).
# In all, about 360,000 compounds went through this assay and about 17,000 (4.7%) were called active. Roughly 5% stayed inconclusive and do not appear here. Many of the other results were omitted from the sample, so actives are more common in it than they were. A number with no mark means an inactive call. Rule as the data show it: active = activity change below about -50%; inconclusive = mostly about -30% to -49%; inactive = weaker than that.
# Test: qHTS for Inhibitors of Inflammasome Signaling: IL-1-beta AlphaLISA Primary Screen
# Conditions: THP-1 LPS/ATP IL-1B secretion, 16 h; at 57.5 µM, hits give low values
# How it was run: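 THP-1 cells pretreated 1 hr with compounds (up to 57.5 uM final), then stimulated with LPS (250 ng/mL final) plus ATP (1.25 mM final); secreted IL-1B measured by AlphaLISA after 16 hr, decreased signal indicating inhibition.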
# % is scaled to controls: 0 for no effect and ±100 for the full control effect.
row,SMILES,activity change
1,CCN(Cc1ccncc1)C(=S)Nc1ccccc1C,9.34%
2,Cc1c(CN2CCC(CO)(CCOc3ccccc3)CC2)[nH]c2ccc(Cl)cc12,-96.7% (active)
3,CCCCCOC(=O)c1ccc(N2C(=O)C3C4C=CC(C4)C3C2=O)cc1 (stereo not drawn),-71.4% (active)
4,CC(C)n1cnc2c(Nc3cccc(Cl)c3)nc(N(CCO)CCCO)nc21,-97.4% (active)
5,COC(=O)c1sccc1N/N=C(\C)c1ccc(F)c(Cl)c1,13.1%
6,CCOc1ccccc1NS(=O)(=O)c1c[nH]c(C(=O)OC)c1,5.96%
7,COc1ccc(-c2cc(NC=O)c3ncc(-c4cccc(C(=O)N(C)C)c4)n3c2)c(OC)c1,47.4%
8,COc1ccccc1-c1cc2nc(NCc3cccc(Cl)c3)ccn2n1,-19.9%
9,O=C(O)C(CCc1ccccn1)c1ccccc1 (stereo not drawn),-10.2%
10,COc1ccc(CCc2nnc(CCC(=O)NCc3cnn(-c4ccccc4C)c3)o2)cc1,0%
11,Cc1ccc(-c2csc(NCCc3nc4cc(Cl)c(Cl)cc4n3CCOCCO)n2)cc1,-12.6%
12,Fc1ccccc1/C=N/Nc1cc(N2CCCCC2)ncn1,-12%
13,COc1ccc(C(=O)C(C)OC(=O)c2cccc(S(=O)(=O)Nc3c(C)n(C)n(-c4ccccc4)c3=O)c2)cc1 (stereo not drawn),-73.2% (active)
14,COCCCN(C(=O)Cn1ncc2c(=O)oc3ccc(C)cc3c21)C(C)c1ccncc1 (stereo not drawn),7.95%
15,COCCN(C(=O)C(C)C)c1nnc(-c2ccc(C(C)(C)C)cc2)s1,-83.8% (active)
16,NC(=O)C1CCN(C(=O)c2cn(-c3ccccc3)nc2-c2cccnc2)CC1,-2.49%
17,Cc1ccccc1Nc1nc(-c2cccnc2)cs1,-83.1% (active)
18,CC1C(=O)N(Cc2ccccc2)c2ccccc2N1C(=O)c1ccccc1 (stereo not drawn),0.175%
19,CCOC(=O)Nc1sc(C(=O)N(C)C)c(C)c1C(=O)OCC,20.1%
20,COc1ccccc1/C=N\Nc1cc(C)nc(-n2nc(C)cc2C)n1,-99% (active)
21,CC(C)OCC(O)CN1CCN(C(c2ccccc2)c2ccccc2)CC1 (stereo not drawn),-6.29%
22,Cc1nc(N=C(N)N)nc2c(C)cccc12,-96% (active)
23,C=CCNc1nc(N)c([N+](=O)[O-])c(NC2CCCCC2)n1,66.3%
24,CCOc1nc(OCC)nc(-n2cc(-c3ccccc3)nn2)n1,-60.1% (active)

row,SMILES,activity change
1,c1cc(-c2ccc3[nH]ccc3c2)n2ccnc2c1,10.3%
2,CC1Cc2nc(SCC(=O)Nc3ccccc3F)n(C)c(=O)c2S1 (stereo not drawn),11.4%
3,CC(=O)N1CCN(C(=O)c2cc(-c3ccc(C)o3)nc3ccccc23)CC1,23.1%
4,Cc1cccc(C)c1NC(=O)CNC(=O)c1c(C)nn(-c2ccccc2)c1C,-13.7%
5,CCOC(=O)C=Cc1ccc(C(=O)OCC)[nH]1,12.1%
6,Cc1cccc(C(=O)Nc2ccc3c(c2)C(=O)N(CC(C)C)C3=O)c1,0.513%
7,CN1C(=O)c2ccc(C(=O)Nc3ccc(Br)cn3)cc2C1=O,-0.113%
8,CC1(C)OC(=O)C2=C(C[C@@H](C3CCCCC3)O[C@@H]2c2ccc(Cl)cc2)O1,0%
9,Cc1cccc(OCC(=O)Nc2ccc(NC(=O)c3ccco3)c(C)c2)c1,-0.614%
10,CSc1ccccc1NC(=O)COC(=O)CCCOc1ccc(C)cc1,13.8%
11,COc1cc(/C=N/NC(=O)Cc2ccccc2)cc(OC)c1OC,11.4%
12,O=C1c2ccccc2-c2ncnc3c(N4CCOCC4)cc(N4CCOCC4)c1c23,-66.7% (active)
13,Cc1cc(Cl)ccc1N1C(=O)CC(SCCC(=O)O)C1=O (stereo not drawn),9.22%
14,O=C(CNC(=O)c1cc(S(=O)(=O)N2CCOCC2)ccc1N1CCCC1)Nc1ccc(F)c(F)c1,-54% (active)
15,O=C(COC(=O)C1CCCO1)Nc1nc(-c2ccc(F)cc2)cs1 (stereo not drawn),-13.3%
16,Cc1csc(NC(=S)Nc2cccc(Cl)c2)n1,-99.2% (active)
17,CCc1nc2c(OCc3ccc(F)c(F)c3)cccn2c1N(C)C(=O)c1ccco1,10.9%
18,COc1ccc(NC2CC(=O)N(C)C2=O)cc1 (stereo not drawn),19.6%
19,Cc1ccccc1CN1C(=O)CSCC1(C)C(=O)Nc1c(C)cccc1C (stereo not drawn),-3.26%
20,CN(C(=O)CN1CCN(c2cc(-c3ccc(OCc4ccccc4)cc3)ncn2)CC1)c1ccccc1,8.46%
21,CSC1=N/C(=C\C=C\c2cccs2)C(=O)S1,-92.1% (active)
22,CCN(CC)CCNC(=O)c1ccc(NS(=O)(=O)c2ccc3c(c2)OCCO3)cc1,-6.92%
23,Cc1ccc(C(=O)Nc2nc(N)n(-c3ccccc3)n2)cc1,-8.07%
24,COC(=O)C[C@H]1C=C[C@H](NC(=O)c2ccc(F)cc2)[C@@H](CO)O1,-9.5%

row,SMILES,activity change
1,COc1ccc(N(C)C(=O)CCS(=O)(=O)c2cccc3nsnc23)cc1,-11.5%
2,Cc1ccc2c(N)c(C(=O)c3ccccc3)sc2n1,-69.1% (active)
3,CN[C@H]1C[C@H]2c3cc(Oc4ccccc4C)ccc3CCN2C(=O)[C@H]1[C@H](C)O,-11%
4,CNC(=S)N/N=C/c1cn(Cc2ccc(C)cc2)c2ccccc12,-7.55%
5,O=S1(=O)CC(N2CCN(CCO)CC2)CN1Cc1cn(Cc2ccc(Cl)cc2)nn1 (stereo not drawn),0%
6,Cn1c(NC(=O)c2ccccc2)nc2ccccc21,35.1%
7,COc1ccc(CNC(=O)c2ccc(-c3cccnc3)c3ccoc23)cc1OC,-14.6%
8,CC(=O)Nc1ccc(NC(=O)COC(=O)c2ccccc2C(=O)c2ccccc2)cc1,-29.6%
9,CSCCC(=O)N1CCCC(CNC(=O)c2ccccc2Cl)C1 (stereo not drawn),27.1%
10,COc1ccc(C(N)c2csc(NC(=O)Nc3cccc(C(F)(F)F)c3)n2)cc1 (stereo not drawn),-81.4% (active)
11,Cc1nn(-c2ccccc2)nc1C(=O)OCC(=O)N1CCCCC1C (stereo not drawn),12%
12,Cc1cc(-c2nnc(SCC(=O)Nc3ccc(F)cc3)n2N)n[nH]1,20.7%
13,CC(C)(C)S(=O)N1Cc2cc(C(=O)NCCCN3CCOCC3)nc(-c3cccc(-c4cc5ccccc5o4)c3)c2[C@H]1CCO (stereo partly drawn),-27.7%
14,O=C(Nc1ccccc1)c1ccccc1Br,9.09%
15,CCOC(=O)C(=CNc1cccc(C)n1)C(=O)OCC,16.2%
16,Cc1ccc2nc(NC(=O)CSc3nc(=O)n(CCCN(C)C)c4c3CCC4)sc2c1,-21.5%
17,CC(=O)OCC1(O)CC23CCC4c5ccoc5CCC4(C)C2CCC1C3 (stereo not drawn),-29.5%
18,Cc1ccc(S(=O)(=O)N(C)c2nc3ccccc3n3c(C(C)C)nnc23)cc1,9.42%
19,Cc1ccccc1Cn1c(C)c(C(=O)NCc2cccc(C(F)(F)F)c2)sc1=O,-29.1%
20,CCCCN(C(C)=O)c1ccc2c(c1)C1CC2CCN1Cc1ccccc1 (stereo not drawn),-22.2%
21,CCC(C)NC(=O)c1ccc(N2CCC3(CC2)OCCO3)c([N+](=O)[O-])c1 (stereo not drawn),0.859%
22,COC(=O)c1c(NC(=O)CN2C(=O)NC(CCc3ccccc3)C2=O)sc2c1CCCCC2 (stereo not drawn),-15.4%
23,CN(C)C(CNC(=O)c1cc2ccccc2o1)c1ccccc1 (stereo not drawn),-4.24%
24,Cc1cc(C)c(NC(=O)c2oc3ccccc3c2COc2ccccc2)c(C)c1,-17.8%

row,SMILES,activity change
1,COc1ccc(NC(=O)CN2C(=O)CSc3ccc(S(=O)(=O)N4CCC(C)CC4)cc32)cc1,-67.1% (active)
2,OC(COc1ccccc1)CN1CCN(c2cccc(Cl)c2)CC1 (stereo not drawn),14.3%
3,O=C(c1cc(Cl)cc(Cl)c1)N1CCC(=O)N(C(COCc2ccccc2)Cc2ccccc2)CC1 (stereo not drawn),-74.4% (active)
4,Cc1ccc(NC(=O)N2CCC(c3nc4c(nnn4Cc4c(F)cccc4Cl)c(=O)[nH]3)CC2)cc1,-69% (active)
5,CC(C(=O)NC1CCCC1)N1CCN(S(=O)(=O)c2ccccc2Cl)CC1 (stereo not drawn),-3.55%
6,C[C@H]1Cn2cnc(C(=O)N[C@H](C)c3ccccc3)c2C(=O)N1,56.9%
7,CN1CN(C)c2ccc([N+](=O)[O-])c3cccc1c23,-18.1%
8,COc1cccc(C(NC(C)=O)c2nc(-c3cnc4ccccc4c3)cs2)c1 (stereo not drawn),-1.76%
9,O=[N+]([O-])c1ccc(N2CCOCC2)cc1,-12%
10,Cc1ccc2c(c1)c1ncnc(N3CCc4ccccc4C3)c1n2C,-19.9%
11,COc1ccc(S(=O)(=O)/N=C2\C=C(NS(=O)(=O)c3ccccc3)C(=O)c3ccccc32)cc1,36%
12,CCOc1ccc(C(C)=O)cc1COC(=O)CN1C(=O)NC2(CCCC2)C1=O,-1.02%
13,CC(=O)c1cccc(-c2cnc3c(NC=O)cc(-c4ccc(N(C)C)cc4)cn23)c1,51.7%
14,COCCCNc1ccn2nc(-c3ccc(CC(C)C)cc3)cc2n1,47%
15,CN(C)CCNC(=O)c1ccc(Cl)c2cc3ccccc3nc12,-112% (active)
16,Clc1cccc(-c2nc3nc4ccccc4nc3n2Cc2ccco2)c1,-17.2%
17,O=C(Nc1cccc(F)c1)N1C2CCC1CC(O)(c1cccnc1)C2 (stereo not drawn),31.6%
18,C[C@H]1CN([C@@H](C)CO)C(=O)CCCn2cc(nn2)CO[C@@H]1CN(C)S(=O)(=O)c1cccs1,7.03%
19,CCOc1ccc(NC(=O)CN(C)C(=O)c2c(C)noc2C)cc1OCC,2.67%
20,Cc1cc(C(=O)N/N=C\C(Br)=C\c2ccccc2)c(C)o1,-99% (active)
21,CCOC(=O)C1(CCOc2ccccc2)CCN(Cc2ccc(C#CCCO)cc2)CC1,-57.7% (active)
